Measurements reported in PMC10812921, “Transcriptional Coactivator BOB1 (OBF1, OCA-B) Modulates the Specificity of DNA Recognition by the POU-Domain Factors OCT1 and OCT2 in a Monomeric Configuration”.

How the values were obtained:
POU1 (OCT1 POU domain) = POU1 (OCT1 POU domain) (human, UniProt P14859 260-458); test: EMSA-SELEX-seq; no BOB1; 20 mM Tris-HCl pH 7.6, 140 mM NaCl, 10% glycerol, 0.5 mM EDTA, 0.05% Triton X-100, 0.1 mg/mL BSA, 0.1 mg/mL poly(dI-dC), 5 mM DTT, room temperature, 20 min; high values mean tight binding; settings: protein: recombinant; dsDNA, one strand shown
Method in brief: (§1)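 In this selection, tagged POU-domain proteins from E. coli BL21, purified under denaturing conditions and renatured, were bound to a PCR-amplified double-stranded random 35-nt library with or without coactivator protein. Reactions held 30 ng protein, 300 ng library and, where used, 28 ng coactivator protein in 20 μL Tris–HCl pH 7.6 binding buffer for 20 min at RT. Complex bands were cut from native 6% PAGE, eluted and PCR-amplified over four rounds, then Illumina-sequenced, and binding preference is the percentage of sequenced 8-mers matching a motif pattern.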

POU2 (OCT2 POU domain) = molecular target: T1, POU2 (OCT2 POU domain) (human, UniProt P09086 175-386); test: as above; settings: protein: recombinant; dsDNA, one strand shown
T1 sequence: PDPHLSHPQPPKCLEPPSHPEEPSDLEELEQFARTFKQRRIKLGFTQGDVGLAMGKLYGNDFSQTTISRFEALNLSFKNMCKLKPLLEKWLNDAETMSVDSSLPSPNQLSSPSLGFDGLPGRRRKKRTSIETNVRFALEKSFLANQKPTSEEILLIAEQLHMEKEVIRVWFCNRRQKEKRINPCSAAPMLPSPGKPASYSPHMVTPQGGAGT
Method in brief: as §1

[1] = molecular target: POU1 (OCT1 POU domain);BOB1 (OBF1, OCA-B) (human;human, UniProt P14859;Q16633 260-458;1-256, |); test: EMSA-SELEX-seq; with BOB1 (ternary complex band); 20 mM Tris-HCl pH 7.6, 140 mM NaCl, 10% glycerol, 0.5 mM EDTA, 0.05% Triton X-100, 0.1 mg/mL BSA, 0.1 mg/mL poly(dI-dC), 5 mM DTT, room temperature, 20 min; high values mean tight binding; settings: protein: recombinant;recombinant; copies: 1;1; dsDNA, one strand shown
Method in brief: as §1

[2] = molecular target: T2, POU2 (OCT2 POU domain);BOB1 (OBF1, OCA-B) (human;human, UniProt P09086;Q16633 175-386;1-256, |); test: as above; settings: protein: recombinant;recombinant; copies: 1;1; dsDNA, one strand shown
T2 sequence 1: T1 sequence
T2 sequence 2: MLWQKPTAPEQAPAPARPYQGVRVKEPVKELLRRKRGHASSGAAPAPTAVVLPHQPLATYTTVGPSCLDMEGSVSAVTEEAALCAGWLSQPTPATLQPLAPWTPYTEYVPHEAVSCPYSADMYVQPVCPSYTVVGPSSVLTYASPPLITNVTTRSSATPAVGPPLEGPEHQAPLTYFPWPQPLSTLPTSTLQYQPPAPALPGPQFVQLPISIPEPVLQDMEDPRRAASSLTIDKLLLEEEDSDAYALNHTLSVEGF
Method in brief: as §1

Chain of POU1 (OCT1 POU domain) (P14859 260-458): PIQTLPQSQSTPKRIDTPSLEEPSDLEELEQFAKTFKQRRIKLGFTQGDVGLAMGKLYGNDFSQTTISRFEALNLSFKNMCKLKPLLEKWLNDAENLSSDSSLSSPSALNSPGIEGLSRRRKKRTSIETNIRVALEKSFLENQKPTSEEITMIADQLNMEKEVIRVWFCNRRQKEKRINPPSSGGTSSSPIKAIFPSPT

| Sequence | binding signal (POU1 (OCT1 POU domain)) | binding signal (POU2 (OCT2 POU domain)) | binding signal [1] | binding signal [2] |
| --- | --- | --- | --- | --- |
| ATACAAAT | 0.318 % of ANNNNAAN 8-mers | 0.269 % of ANNNNAAN 8-mers | 0.526 % of ANNNNAAN 8-mers | 0.498 % of ANNNNAAN 8-mers |
| ACCTAAAA | 0.021 % of ANNNNAAN 8-mers | 0.0311 % of ANNNNAAN 8-mers | 0.0254 % of ANNNNAAN 8-mers | 0.0157 % of ANNNNAAN 8-mers |
| AGTATAAC | 0.0278 % of ANNNNAAN 8-mers | 0.0328 % of ANNNNAAN 8-mers | 0.0226 % of ANNNNAAN 8-mers | 0.0248 % of ANNNNAAN 8-mers |
| ACTCGAAA | 0.0271 % of ANNNNAAN 8-mers | 0.0357 % of ANNNNAAN 8-mers | 0.0293 % of ANNNNAAN 8-mers | 0.0314 % of ANNNNAAN 8-mers |
| ATACGAAG | 0.0481 % of ANNNNAAN 8-mers | 0.0552 % of ANNNNAAN 8-mers | 0.0574 % of ANNNNAAN 8-mers | 0.0388 % of ANNNNAAN 8-mers |
| AACCTAAG | 0.0256 % of ANNNNAAN 8-mers | 0.0213 % of ANNNNAAN 8-mers | 0.018 % of ANNNNAAN 8-mers | 0.0173 % of ANNNNAAN 8-mers |
| ACGACAAA | 0.0217 % of ANNNNAAN 8-mers | 0.0299 % of ANNNNAAN 8-mers | 0.0222 % of ANNNNAAN 8-mers | 0.0256 % of ANNNNAAN 8-mers |
| ATCCTAAG | 0.0324 % of ANNNNAAN 8-mers | 0.0299 % of ANNNNAAN 8-mers | 0.0312 % of ANNNNAAN 8-mers | 0.0405 % of ANNNNAAN 8-mers |
| AATGTAAG | 0.104 % of ANNNNAAN 8-mers | 0.106 % of ANNNNAAN 8-mers | 0.089 % of ANNNNAAN 8-mers | 0.0958 % of ANNNNAAN 8-mers |
| ACCAGAAA | 0.029 % of ANNNNAAN 8-mers | 0.0242 % of ANNNNAAN 8-mers | 0.0254 % of ANNNNAAN 8-mers | 0.0157 % of ANNNNAAN 8-mers |
| ATGGAAAT | 0.943 % of ANNNNAAN 8-mers | 0.723 % of ANNNNAAN 8-mers | 0.958 % of ANNNNAAN 8-mers | 0.982 % of ANNNNAAN 8-mers |
| ATCAGAAC | 0.0214 % of ANNNNAAN 8-mers | 0.0242 % of ANNNNAAN 8-mers | 0.0238 % of ANNNNAAN 8-mers | 0.0371 % of ANNNNAAN 8-mers |
| ATTATAAC | 0.0713 % of ANNNNAAN 8-mers | 0.113 % of ANNNNAAN 8-mers | 0.0581 % of ANNNNAAN 8-mers | 0.057 % of ANNNNAAN 8-mers |
| ATGACAAG | 0.0404 % of ANNNNAAN 8-mers | 0.0351 % of ANNNNAAN 8-mers | 0.0336 % of ANNNNAAN 8-mers | 0.0289 % of ANNNNAAN 8-mers |
| AATTCAAG | 0.101 % of ANNNNAAN 8-mers | 0.0886 % of ANNNNAAN 8-mers | 0.0714 % of ANNNNAAN 8-mers | 0.0817 % of ANNNNAAN 8-mers |
| ACGTAAAG | 0.0416 % of ANNNNAAN 8-mers | 0.0409 % of ANNNNAAN 8-mers | 0.0667 % of ANNNNAAN 8-mers | 0.0479 % of ANNNNAAN 8-mers |
| ACCAAAAT | 0.0446 % of ANNNNAAN 8-mers | 0.0397 % of ANNNNAAN 8-mers | 0.055 % of ANNNNAAN 8-mers | 0.0537 % of ANNNNAAN 8-mers |
| AGTTTAAA | 0.0881 % of ANNNNAAN 8-mers | 0.0938 % of ANNNNAAN 8-mers | 0.0808 % of ANNNNAAN 8-mers | 0.0751 % of ANNNNAAN 8-mers |
| AAACTAAA | 0.0503 % of ANNNNAAN 8-mers | 0.0483 % of ANNNNAAN 8-mers | 0.0523 % of ANNNNAAN 8-mers | 0.0471 % of ANNNNAAN 8-mers |

| Sequence | binding signal (POU1 (OCT1 POU domain)) | binding signal (POU2 (OCT2 POU domain)) | binding signal [1] | binding signal [2] |
| --- | --- | --- | --- | --- |
| ATCGGAAA | 0.04 % of ANNNNAAN 8-mers | 0.0409 % of ANNNNAAN 8-mers | 0.0429 % of ANNNNAAN 8-mers | 0.0528 % of ANNNNAAN 8-mers |
| AGACCAAT | 0.0275 % of ANNNNAAN 8-mers | 0.0219 % of ANNNNAAN 8-mers | 0.0261 % of ANNNNAAN 8-mers | 0.033 % of ANNNNAAN 8-mers |
| AGTTTAAT | 0.129 % of ANNNNAAN 8-mers | 0.156 % of ANNNNAAN 8-mers | 0.0882 % of ANNNNAAN 8-mers | 0.111 % of ANNNNAAN 8-mers |
| AAACGAAT | 0.0767 % of ANNNNAAN 8-mers | 0.0783 % of ANNNNAAN 8-mers | 0.0675 % of ANNNNAAN 8-mers | 0.0792 % of ANNNNAAN 8-mers |
| AACTCAAG | 0.0194 % of ANNNNAAN 8-mers | 0.0219 % of ANNNNAAN 8-mers | 0.0164 % of ANNNNAAN 8-mers | 0.0289 % of ANNNNAAN 8-mers |
| ATGAGAAT | 0.101 % of ANNNNAAN 8-mers | 0.134 % of ANNNNAAN 8-mers | 0.0784 % of ANNNNAAN 8-mers | 0.106 % of ANNNNAAN 8-mers |
| AGACTAAT | 0.0744 % of ANNNNAAN 8-mers | 0.102 % of ANNNNAAN 8-mers | 0.0507 % of ANNNNAAN 8-mers | 0.066 % of ANNNNAAN 8-mers |
| AGATCAAC | 0.0175 % of ANNNNAAN 8-mers | 0.0207 % of ANNNNAAN 8-mers | 0.0211 % of ANNNNAAN 8-mers | 0.0338 % of ANNNNAAN 8-mers |
| AACGTAAA | 0.0816 % of ANNNNAAN 8-mers | 0.0639 % of ANNNNAAN 8-mers | 0.0843 % of ANNNNAAN 8-mers | 0.0578 % of ANNNNAAN 8-mers |
| AATAAAAT | 0.214 % of ANNNNAAN 8-mers | 0.214 % of ANNNNAAN 8-mers | 0.185 % of ANNNNAAN 8-mers | 0.164 % of ANNNNAAN 8-mers |
| ATGCTAAC | 0.0671 % of ANNNNAAN 8-mers | 0.0949 % of ANNNNAAN 8-mers | 0.0347 % of ANNNNAAN 8-mers | 0.0495 % of ANNNNAAN 8-mers |
| ATTATAAT | 0.94 % of ANNNNAAN 8-mers | 1.04 % of ANNNNAAN 8-mers | 0.163 % of ANNNNAAN 8-mers | 0.207 % of ANNNNAAN 8-mers |
| ATAGAAAC | 0.0328 % of ANNNNAAN 8-mers | 0.0455 % of ANNNNAAN 8-mers | 0.0339 % of ANNNNAAN 8-mers | 0.0355 % of ANNNNAAN 8-mers |
| ATGATAAA | 0.104 % of ANNNNAAN 8-mers | 0.131 % of ANNNNAAN 8-mers | 0.0644 % of ANNNNAAN 8-mers | 0.0619 % of ANNNNAAN 8-mers |
| ACAAGAAT | 0.0454 % of ANNNNAAN 8-mers | 0.0518 % of ANNNNAAN 8-mers | 0.0437 % of ANNNNAAN 8-mers | 0.0512 % of ANNNNAAN 8-mers |
| AATATAAC | 0.05 % of ANNNNAAN 8-mers | 0.0817 % of ANNNNAAN 8-mers | 0.0589 % of ANNNNAAN 8-mers | 0.0578 % of ANNNNAAN 8-mers |
| AGAAAAAG | 0.0534 % of ANNNNAAN 8-mers | 0.0581 % of ANNNNAAN 8-mers | 0.0468 % of ANNNNAAN 8-mers | 0.0421 % of ANNNNAAN 8-mers |
| AAAAAAAA | 0.11 % of ANNNNAAN 8-mers | 0.193 % of ANNNNAAN 8-mers | 0.174 % of ANNNNAAN 8-mers | 0.13 % of ANNNNAAN 8-mers |
